# Reference: article PMC7862700, “An all-to-all approach to the identification of sequence-specific readers for epigenetic DNA modifications on cytosine”
# Tests used:
# Assay in all cases: DAPPL (digital affinity profiling via proximity ligation, sequencing); 10 mM Tris-HCl pH 7.5, 50 mM NaCl, 1 mM DTT, 4% glycerol, room temperature, 30 min; GST-TFs on glutathione beads, 16-mer random dsDNA library, 0.1% formaldehyde crosslink after washing; high values mean tight binding
# FLI1 = target: T1, FLI1 (Homo sapiens, UniProt Q01543 1-452); conditions: protein: recombinant; tags: N-terminal GST; dsDNA, one strand shown
# T1 sequence: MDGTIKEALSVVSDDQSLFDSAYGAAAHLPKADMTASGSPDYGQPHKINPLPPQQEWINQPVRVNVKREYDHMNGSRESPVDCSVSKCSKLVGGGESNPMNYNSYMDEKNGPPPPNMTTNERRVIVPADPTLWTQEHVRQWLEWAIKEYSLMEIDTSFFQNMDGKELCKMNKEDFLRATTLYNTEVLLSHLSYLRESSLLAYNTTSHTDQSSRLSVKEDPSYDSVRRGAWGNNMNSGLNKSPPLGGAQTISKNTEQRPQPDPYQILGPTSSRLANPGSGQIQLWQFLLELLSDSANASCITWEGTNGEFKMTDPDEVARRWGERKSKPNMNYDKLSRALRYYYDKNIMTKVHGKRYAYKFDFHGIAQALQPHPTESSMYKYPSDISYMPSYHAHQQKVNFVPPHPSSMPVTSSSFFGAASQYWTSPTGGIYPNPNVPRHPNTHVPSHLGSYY
# Summary of the method: (§1)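 GST fusions of human transcription factors were expressed in yeast and captured with glutathione beads. Once given DNA barcodes and pooled alongside a tag-only sample, they were incubated for 30 min at room temperature with 200 nmole of a random double-stranded 16-mer DNA library in Tris/NaCl/DTT/glycerol buffer, then washed, crosslinked (0.1% formaldehyde), proximity-ligated, PCR-amplified and sequenced on an Illumina NextSeq500. The binding signal of each hexamer is its read frequency for a factor divided by its frequency for the tag-only sample.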
# ELK1 = target: T2, ELK1 (Homo sapiens, UniProt P19419 1-428); conditions: protein: recombinant; tags: N-terminal GST; dsDNA, one strand shown
# T2 sequence: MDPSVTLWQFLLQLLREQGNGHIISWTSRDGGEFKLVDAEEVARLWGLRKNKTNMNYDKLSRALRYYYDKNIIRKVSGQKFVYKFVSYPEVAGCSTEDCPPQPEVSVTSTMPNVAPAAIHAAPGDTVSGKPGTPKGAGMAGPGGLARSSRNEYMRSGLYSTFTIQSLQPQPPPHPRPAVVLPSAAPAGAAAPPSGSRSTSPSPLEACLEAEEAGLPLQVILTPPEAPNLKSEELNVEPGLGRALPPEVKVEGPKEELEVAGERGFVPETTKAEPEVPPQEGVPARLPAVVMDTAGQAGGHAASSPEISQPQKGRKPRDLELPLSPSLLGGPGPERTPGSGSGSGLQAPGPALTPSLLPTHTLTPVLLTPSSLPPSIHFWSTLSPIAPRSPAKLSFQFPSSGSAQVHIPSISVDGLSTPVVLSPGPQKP
# Summary of the method: as §1
# GABPA = target: T3, GABPA (Homo sapiens, UniProt Q06546 1-454); conditions: protein: recombinant; tags: N-terminal GST; dsDNA, one strand shown
# T3 sequence: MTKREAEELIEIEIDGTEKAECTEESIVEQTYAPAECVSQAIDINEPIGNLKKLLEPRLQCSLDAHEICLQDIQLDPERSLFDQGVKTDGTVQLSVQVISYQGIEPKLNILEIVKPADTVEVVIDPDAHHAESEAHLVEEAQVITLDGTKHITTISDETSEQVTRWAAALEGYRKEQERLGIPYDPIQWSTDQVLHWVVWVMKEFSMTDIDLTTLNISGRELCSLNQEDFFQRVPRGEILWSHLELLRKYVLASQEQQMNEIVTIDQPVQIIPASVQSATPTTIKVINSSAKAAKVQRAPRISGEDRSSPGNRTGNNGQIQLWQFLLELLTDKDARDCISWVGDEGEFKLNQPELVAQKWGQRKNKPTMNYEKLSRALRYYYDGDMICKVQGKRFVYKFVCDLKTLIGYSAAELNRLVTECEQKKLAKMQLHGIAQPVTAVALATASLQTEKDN
# Summary of the method: as §1
# ERG = target: T4, ERG (Homo sapiens, UniProt P11308 1-479); conditions: protein: recombinant; tags: N-terminal GST; dsDNA, one strand shown
# T4 sequence: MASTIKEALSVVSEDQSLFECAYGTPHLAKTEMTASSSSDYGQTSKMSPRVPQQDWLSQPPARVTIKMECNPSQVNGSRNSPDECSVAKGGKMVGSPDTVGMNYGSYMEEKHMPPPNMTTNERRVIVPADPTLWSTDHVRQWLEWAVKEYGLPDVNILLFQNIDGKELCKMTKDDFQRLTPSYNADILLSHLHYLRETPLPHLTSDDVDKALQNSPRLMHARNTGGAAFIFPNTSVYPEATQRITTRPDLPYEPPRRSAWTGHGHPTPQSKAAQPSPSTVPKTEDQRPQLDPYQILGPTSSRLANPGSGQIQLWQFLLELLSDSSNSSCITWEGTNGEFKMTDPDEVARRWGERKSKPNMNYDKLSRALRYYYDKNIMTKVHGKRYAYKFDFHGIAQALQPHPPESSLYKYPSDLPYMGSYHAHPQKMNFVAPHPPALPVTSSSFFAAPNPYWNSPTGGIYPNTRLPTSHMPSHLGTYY
# Summary of the method: as §1
# ELF1 = ELF1 (Homo sapiens, UniProt P32519 1-619); conditions: protein: recombinant; tags: N-terminal GST; dsDNA, one strand shown
# Sequence of ELF1 (P32519 whole entry): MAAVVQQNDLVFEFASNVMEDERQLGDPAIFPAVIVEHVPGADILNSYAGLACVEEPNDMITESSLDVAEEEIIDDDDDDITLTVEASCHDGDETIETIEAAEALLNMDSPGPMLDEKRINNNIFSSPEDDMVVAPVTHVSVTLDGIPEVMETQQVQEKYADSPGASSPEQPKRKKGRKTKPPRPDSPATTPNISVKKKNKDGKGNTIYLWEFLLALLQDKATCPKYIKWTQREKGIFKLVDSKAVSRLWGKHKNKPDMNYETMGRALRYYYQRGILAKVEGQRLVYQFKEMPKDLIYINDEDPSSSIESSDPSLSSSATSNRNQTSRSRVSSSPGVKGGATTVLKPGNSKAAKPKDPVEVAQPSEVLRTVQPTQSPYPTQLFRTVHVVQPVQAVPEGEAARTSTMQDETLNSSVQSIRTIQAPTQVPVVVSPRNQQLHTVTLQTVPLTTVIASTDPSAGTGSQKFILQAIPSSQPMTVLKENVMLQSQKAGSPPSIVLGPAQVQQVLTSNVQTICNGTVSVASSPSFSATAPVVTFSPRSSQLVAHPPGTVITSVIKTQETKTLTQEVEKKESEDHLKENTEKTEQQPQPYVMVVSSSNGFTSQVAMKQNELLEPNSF
# Summary of the method: as §1
# EHF = target: T5, EHF (Homo sapiens, UniProt Q9NZC4 1-300); conditions: protein: recombinant; tags: N-terminal GST; dsDNA, one strand shown
# T5 sequence: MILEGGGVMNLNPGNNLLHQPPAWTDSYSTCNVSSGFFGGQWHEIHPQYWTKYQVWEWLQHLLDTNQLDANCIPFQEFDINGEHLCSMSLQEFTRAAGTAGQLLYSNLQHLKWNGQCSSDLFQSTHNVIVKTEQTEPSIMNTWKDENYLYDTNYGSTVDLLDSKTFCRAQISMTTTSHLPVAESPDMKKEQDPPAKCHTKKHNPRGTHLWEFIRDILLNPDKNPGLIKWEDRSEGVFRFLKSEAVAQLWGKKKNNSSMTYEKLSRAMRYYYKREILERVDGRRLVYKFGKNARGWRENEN
# Summary of the method: as §1
# SPI1 = SPI1 (Homo sapiens, UniProt P17947 1-270); conditions: protein: recombinant; tags: N-terminal GST; dsDNA, one strand shown
# Summary of the method: as §1
# SPIB = SPIB (Homo sapiens, UniProt Q01892 1-262); conditions: protein: recombinant; tags: N-terminal GST; dsDNA, one strand shown
# Sequence of SPIB (Q01892 whole entry): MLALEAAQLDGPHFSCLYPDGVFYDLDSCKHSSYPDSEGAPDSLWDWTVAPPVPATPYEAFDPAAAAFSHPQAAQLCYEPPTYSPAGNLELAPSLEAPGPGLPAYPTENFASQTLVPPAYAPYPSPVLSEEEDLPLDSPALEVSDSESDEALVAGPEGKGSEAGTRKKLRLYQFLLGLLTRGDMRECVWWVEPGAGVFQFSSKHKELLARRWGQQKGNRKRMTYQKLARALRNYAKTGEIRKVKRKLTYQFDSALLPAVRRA
# Summary of the method: as §1
# ELK3 = target: T6, ELK3 (Homo sapiens, UniProt P41970 1-407); conditions: protein: recombinant; tags: N-terminal GST; dsDNA, one strand shown
# T6 sequence: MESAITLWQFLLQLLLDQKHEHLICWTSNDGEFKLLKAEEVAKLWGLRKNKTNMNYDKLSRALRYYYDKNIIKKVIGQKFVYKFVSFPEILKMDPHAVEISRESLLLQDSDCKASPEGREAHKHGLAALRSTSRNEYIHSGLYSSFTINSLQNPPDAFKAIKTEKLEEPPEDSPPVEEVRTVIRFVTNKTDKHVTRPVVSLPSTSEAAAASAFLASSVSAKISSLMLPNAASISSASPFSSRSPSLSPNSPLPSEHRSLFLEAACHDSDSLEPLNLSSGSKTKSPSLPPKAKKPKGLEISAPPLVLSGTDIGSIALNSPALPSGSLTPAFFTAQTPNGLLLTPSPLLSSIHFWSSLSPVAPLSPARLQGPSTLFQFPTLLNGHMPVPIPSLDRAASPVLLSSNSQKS
# Summary of the method: as §1
# FEV = target: T7, FEV (Homo sapiens, UniProt Q99581 1-238); conditions: protein: recombinant; tags: N-terminal GST; dsDNA, one strand shown
# T7 sequence: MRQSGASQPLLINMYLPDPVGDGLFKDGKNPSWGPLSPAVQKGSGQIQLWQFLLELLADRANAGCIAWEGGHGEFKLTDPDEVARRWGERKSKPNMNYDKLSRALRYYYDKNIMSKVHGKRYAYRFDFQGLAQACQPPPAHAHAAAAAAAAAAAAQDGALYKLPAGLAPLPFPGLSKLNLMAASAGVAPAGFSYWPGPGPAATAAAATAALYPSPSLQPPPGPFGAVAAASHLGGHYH
# Summary of the method: as §1
# ETV5 = ETV5 (Homo sapiens, UniProt P41161 1-510); conditions: protein: recombinant; tags: N-terminal GST; dsDNA, one strand shown
# Sequence of ETV5 (P41161 whole entry): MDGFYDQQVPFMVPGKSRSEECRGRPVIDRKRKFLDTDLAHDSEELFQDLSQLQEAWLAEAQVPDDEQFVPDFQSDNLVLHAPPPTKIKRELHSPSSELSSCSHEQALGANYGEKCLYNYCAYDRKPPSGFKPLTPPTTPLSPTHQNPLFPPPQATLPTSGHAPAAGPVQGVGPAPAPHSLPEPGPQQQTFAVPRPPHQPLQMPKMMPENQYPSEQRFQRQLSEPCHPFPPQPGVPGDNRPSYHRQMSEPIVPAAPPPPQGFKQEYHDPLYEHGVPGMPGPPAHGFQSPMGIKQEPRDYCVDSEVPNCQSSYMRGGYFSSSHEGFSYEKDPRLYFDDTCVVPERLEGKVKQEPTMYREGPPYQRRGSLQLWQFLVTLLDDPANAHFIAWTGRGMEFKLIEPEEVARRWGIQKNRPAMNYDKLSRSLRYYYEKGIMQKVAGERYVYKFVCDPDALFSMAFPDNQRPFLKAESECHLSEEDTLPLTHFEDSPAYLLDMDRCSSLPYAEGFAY
# Summary of the method: as §1
# HSF1 = HSF1 (Homo sapiens, UniProt Q00613 1-529); conditions: protein: recombinant; tags: N-terminal GST; chain copies: 3; dsDNA, one strand shown
# Sequence of HSF1 (Q00613 whole entry): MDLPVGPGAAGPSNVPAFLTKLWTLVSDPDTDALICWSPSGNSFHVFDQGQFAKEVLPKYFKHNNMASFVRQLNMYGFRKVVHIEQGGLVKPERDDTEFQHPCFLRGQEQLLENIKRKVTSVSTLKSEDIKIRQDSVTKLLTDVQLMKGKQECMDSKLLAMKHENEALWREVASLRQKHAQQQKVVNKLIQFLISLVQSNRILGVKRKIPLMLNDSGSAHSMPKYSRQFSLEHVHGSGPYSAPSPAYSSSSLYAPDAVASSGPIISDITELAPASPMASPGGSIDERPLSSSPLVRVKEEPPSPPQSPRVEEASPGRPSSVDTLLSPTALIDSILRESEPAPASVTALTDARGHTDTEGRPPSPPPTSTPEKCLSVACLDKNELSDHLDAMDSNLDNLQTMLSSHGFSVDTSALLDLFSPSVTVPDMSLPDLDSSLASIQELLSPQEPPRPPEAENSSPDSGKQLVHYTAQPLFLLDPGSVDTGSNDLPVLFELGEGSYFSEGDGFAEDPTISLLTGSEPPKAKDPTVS
# Summary of the method: as §1
# SPIC = target: T8, SPIC (Homo sapiens, UniProt Q8N5J4 1-248); conditions: protein: recombinant; tags: N-terminal GST; dsDNA, one strand shown
# T8 sequence: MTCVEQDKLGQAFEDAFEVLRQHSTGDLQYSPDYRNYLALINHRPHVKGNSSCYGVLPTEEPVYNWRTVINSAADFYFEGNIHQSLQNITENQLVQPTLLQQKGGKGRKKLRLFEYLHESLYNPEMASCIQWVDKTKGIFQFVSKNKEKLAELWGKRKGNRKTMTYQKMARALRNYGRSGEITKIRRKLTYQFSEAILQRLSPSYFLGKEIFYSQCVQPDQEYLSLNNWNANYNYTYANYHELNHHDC
# Summary of the method: as §1
# ELF4 = ELF4 (Homo sapiens, UniProt Q99607 1-663); conditions: protein: recombinant; tags: N-terminal GST; dsDNA, one strand shown
# Sequence of ELF4 (Q99607 whole entry): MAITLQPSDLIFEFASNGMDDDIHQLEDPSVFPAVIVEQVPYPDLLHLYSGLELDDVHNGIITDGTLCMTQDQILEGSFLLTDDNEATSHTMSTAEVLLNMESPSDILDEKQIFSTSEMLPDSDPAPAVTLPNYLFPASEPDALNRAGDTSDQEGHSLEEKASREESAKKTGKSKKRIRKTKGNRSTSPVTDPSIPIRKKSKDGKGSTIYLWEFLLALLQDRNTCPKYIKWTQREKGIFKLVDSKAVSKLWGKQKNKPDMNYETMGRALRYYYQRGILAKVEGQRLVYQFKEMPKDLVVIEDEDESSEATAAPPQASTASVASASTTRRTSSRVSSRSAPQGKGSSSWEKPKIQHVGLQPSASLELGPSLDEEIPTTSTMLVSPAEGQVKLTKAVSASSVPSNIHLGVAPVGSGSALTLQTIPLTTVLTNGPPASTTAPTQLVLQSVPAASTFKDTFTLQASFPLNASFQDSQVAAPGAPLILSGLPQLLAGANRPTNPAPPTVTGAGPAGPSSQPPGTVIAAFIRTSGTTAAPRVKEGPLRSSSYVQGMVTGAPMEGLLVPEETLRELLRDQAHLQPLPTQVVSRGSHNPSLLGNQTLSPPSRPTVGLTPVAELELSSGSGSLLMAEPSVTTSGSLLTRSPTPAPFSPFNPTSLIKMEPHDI
# Summary of the method: as §1
# ELK4 = target: T9, ELK4 (Homo sapiens, UniProt P28324-2 1-405); conditions: protein: recombinant; tags: N-terminal GST; dsDNA, one strand shown
# T9 sequence: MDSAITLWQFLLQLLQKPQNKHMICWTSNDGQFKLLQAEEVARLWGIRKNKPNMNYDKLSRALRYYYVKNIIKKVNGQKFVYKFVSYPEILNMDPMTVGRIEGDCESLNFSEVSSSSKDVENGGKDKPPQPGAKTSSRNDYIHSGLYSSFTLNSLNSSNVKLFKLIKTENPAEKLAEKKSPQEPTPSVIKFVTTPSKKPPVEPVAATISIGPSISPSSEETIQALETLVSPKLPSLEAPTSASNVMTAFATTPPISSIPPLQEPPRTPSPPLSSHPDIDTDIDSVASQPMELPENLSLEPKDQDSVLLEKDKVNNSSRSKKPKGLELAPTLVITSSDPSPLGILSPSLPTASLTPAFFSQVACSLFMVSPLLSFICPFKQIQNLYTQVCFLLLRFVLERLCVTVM
# Summary of the method: as §1
# ETV2 = target: T10, ETV2 (Homo sapiens, UniProt O00321 1-342); conditions: protein: recombinant; tags: N-terminal GST; dsDNA, one strand shown
# T10 sequence: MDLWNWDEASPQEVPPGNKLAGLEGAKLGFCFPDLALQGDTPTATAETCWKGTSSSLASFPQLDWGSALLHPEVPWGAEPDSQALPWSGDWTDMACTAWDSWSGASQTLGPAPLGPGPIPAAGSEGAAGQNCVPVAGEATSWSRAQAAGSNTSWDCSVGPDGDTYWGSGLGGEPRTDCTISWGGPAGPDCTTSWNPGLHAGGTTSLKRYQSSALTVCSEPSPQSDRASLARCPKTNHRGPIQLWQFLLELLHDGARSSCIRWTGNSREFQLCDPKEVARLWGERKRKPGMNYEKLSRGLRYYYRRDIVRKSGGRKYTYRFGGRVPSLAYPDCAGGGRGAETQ
# Summary of the method: as §1
# ELF3 = target: T11, ELF3 (Homo sapiens, UniProt P78545 1-371); conditions: protein: recombinant; tags: N-terminal GST; dsDNA, one strand shown
# T11 sequence: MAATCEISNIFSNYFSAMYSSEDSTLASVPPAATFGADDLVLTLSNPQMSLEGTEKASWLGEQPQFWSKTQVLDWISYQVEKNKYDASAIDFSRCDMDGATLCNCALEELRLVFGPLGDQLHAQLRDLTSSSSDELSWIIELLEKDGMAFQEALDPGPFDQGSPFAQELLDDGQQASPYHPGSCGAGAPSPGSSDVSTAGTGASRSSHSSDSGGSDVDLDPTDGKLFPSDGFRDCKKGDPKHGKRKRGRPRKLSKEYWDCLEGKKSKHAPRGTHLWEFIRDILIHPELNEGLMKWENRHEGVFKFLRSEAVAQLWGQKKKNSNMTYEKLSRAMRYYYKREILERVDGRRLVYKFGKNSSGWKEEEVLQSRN
# Summary of the method: as §1
# CRX = CRX (Homo sapiens, UniProt O43186 1-299); conditions: protein: recombinant; tags: N-terminal GST; dsDNA, one strand shown
# Sequence of CRX (O43186 whole entry): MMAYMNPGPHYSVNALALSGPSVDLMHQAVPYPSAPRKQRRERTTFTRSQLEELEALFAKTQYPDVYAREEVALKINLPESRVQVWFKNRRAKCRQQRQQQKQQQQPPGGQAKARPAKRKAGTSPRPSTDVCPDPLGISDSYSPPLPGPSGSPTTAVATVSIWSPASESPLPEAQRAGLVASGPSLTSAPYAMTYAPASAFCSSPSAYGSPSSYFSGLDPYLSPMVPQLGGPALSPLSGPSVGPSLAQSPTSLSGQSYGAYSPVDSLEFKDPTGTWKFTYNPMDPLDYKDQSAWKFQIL
# Summary of the method: as §1
# ETV1 = ETV1 (Homo sapiens, UniProt P50549 1-477); conditions: protein: recombinant; tags: N-terminal GST; dsDNA, one strand shown
# Sequence of ETV1 (P50549 whole entry): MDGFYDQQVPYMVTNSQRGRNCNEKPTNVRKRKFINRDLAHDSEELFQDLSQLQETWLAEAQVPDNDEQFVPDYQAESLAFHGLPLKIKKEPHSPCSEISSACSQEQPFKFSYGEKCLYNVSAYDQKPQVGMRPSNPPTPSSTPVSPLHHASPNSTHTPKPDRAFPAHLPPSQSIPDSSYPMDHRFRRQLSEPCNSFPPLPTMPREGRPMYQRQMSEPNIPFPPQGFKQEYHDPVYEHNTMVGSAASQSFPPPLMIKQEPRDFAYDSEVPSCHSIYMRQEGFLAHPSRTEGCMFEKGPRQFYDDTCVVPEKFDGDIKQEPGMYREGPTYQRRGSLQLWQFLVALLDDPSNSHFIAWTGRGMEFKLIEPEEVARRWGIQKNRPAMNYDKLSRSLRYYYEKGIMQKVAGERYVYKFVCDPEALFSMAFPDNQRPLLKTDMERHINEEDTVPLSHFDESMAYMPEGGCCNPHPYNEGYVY
# Summary of the method: as §1
sequence,measurement,setting,value
TGACCT,binding signal,FLI1,"1.75 fold enrichment (6-mer frequency, TF over GST control)"
same,binding signal,ELK1,"1.82 fold enrichment (6-mer frequency, TF over GST control)"
same,binding signal,GABPA,"1.81 fold enrichment (6-mer frequency, TF over GST control)"
same,binding signal,ERG,"1.73 fold enrichment (6-mer frequency, TF over GST control)"
same,binding signal,ELF1,"1.84 fold enrichment (6-mer frequency, TF over GST control)"
same,binding signal,EHF,"1.86 fold enrichment (6-mer frequency, TF over GST control)"
same,binding signal,SPI1,"1.7 fold enrichment (6-mer frequency, TF over GST control)"
same,binding signal,SPIB,"1.56 fold enrichment (6-mer frequency, TF over GST control)"
same,binding signal,ELK3,"1.6 fold enrichment (6-mer frequency, TF over GST control)"
same,binding signal,FEV,"1.69 fold enrichment (6-mer frequency, TF over GST control)"
same,binding signal,ETV5,"1.68 fold enrichment (6-mer frequency, TF over GST control)"
same,binding signal,HSF1,"1.5 fold enrichment (6-mer frequency, TF over GST control)"
same,binding signal,SPIC,"1.79 fold enrichment (6-mer frequency, TF over GST control)"
same,binding signal,ELF4,"1.82 fold enrichment (6-mer frequency, TF over GST control)"
same,binding signal,ELK4,"1.74 fold enrichment (6-mer frequency, TF over GST control)"
same,binding signal,ETV2,"1.65 fold enrichment (6-mer frequency, TF over GST control)"
same,binding signal,ELF3,"1.68 fold enrichment (6-mer frequency, TF over GST control)"
same,binding signal,CRX,"1.36 fold enrichment (6-mer frequency, TF over GST control)"
same,binding signal,ETV1,"1.88 fold enrichment (6-mer frequency, TF over GST control)"
